Results as given in ChEMBL document CHEMBL1157539, “Thousands of chemical starting points for antimalarial lead identification” (Nature, 2010).

tested on: Plasmodium falciparum; assay: GSK_TCMDC: Inhibition of Plasmodium falciparum 3D7 in whole red blood cells, using parasite LDH activity as an index of growth. Test compounds present at 2uM; format: functional

With `O=C(O)C(F)(F)F.c1cc(CN2CCCCC2)cc(-c2ccc(-c3nc4ccccc4[nH]3)s2)c1` as the compound, how does the Inhibition read?
Its Inhibition is 100%.

Which Inhibition does the source give for `COc1cccc2c(N/N=C/c3ccccc3[N+](=O)[O-])ccnc12` here?
The Inhibition was 99%.

For `O=C(NCc1ccc(F)cc1)c1ccc(N2CCN(c3ccncc3)CC2)cn1.O=C(O)C(F)(F)F`, which Inhibition is on record?
The Inhibition was 98%.

For `c1ccc(COc2ccc(Cn3ccc(-c4ccc(-n5ccnc5)cc4)n3)cc2)cc1.c1ccc(COc2ccc(Cn3nccc3-c3ccc(-n4ccnc4)cc3)cc2)cc1`, which Inhibition is on record?
Its Inhibition is 94%.

How did the Inhibition turn out when `Cl.NC(=O)c1cccc(Nc2nccc(Nc3ccc(Oc4ccc5ccccc5c4)cc3)n2)c1` was run?
Its Inhibition is 96%.

With `CN1CCN(CCCN(Cc2csc(-c3ccc(CNCc4ccccc4)cc3)n2)C(=O)Nc2ccc3ccccc3c2)CC1.O=C(O)C(F)(F)F` as the compound, how does the Inhibition read?
The Inhibition was 94%.

`Cc1nc2nc(N)nc(N)c2c(C)c1Cc1ccccc1I.Cl` was tested. Which Inhibition did it give?
The Inhibition was 96%.

With `Cc1cc(NC(=O)NCCN2CCC(NS(=O)(=O)c3ccc(C(F)(F)F)cc3)C2)c2ccccc2n1.O=C(O)C(F)(F)F` (stereo not given) as the compound, how does the Inhibition read?
Its Inhibition is 96%.

For `Cc1cc2nc(-c3ccc(/C=C/C(=O)NC4CCN(Cc5ccccc5)CC4)cc3)[nH]c2cc1C`, which Inhibition is on record?
Its Inhibition is 98%.

For `COc1cccc(C(=O)Nc2ccc(Nc3nc(C)cc(N(C)C)n3)cc2)c1`, which Inhibition is on record?
Its Inhibition is 92%.

How did the Inhibition turn out when `CS(=O)(=O)c1cccc(-c2ccc3oc(C(N)=O)c(NC(=O)c4cccs4)c3c2)c1` was run?
The Inhibition was 86%.

How did the Inhibition turn out when `CN1CCCN(Cc2cccc(-c3cccc(NS(=O)(=O)c4cccc5cccnc45)c3)c2)CC1.O=C(O)C(F)(F)F` was run?
Its Inhibition is 97%.

`N#Cc1ccc2[nH]cc(-c3cn4cc(SC5CCCC5)ccc4n3)c2c1` was tested. Which Inhibition did it give?
Its Inhibition is 92%.

With `Cl.Clc1ccc2c(NCCc3ccccc3)ccnc2c1` as the compound, how does the Inhibition read?
The Inhibition was 93%.

For `COc1ccc(CNCc2cccc(-c3ccc(-c4nc5cc(C(F)(F)F)ccc5[nH]4)cc3)c2)cc1.O=C(O)C(F)(F)F`, which Inhibition is on record?
The Inhibition was 100%.

Which Inhibition does the source give for `O=c1cc(NCCCNCc2ccc(C(F)(F)F)c(F)c2)[nH]c2ccccc12` here?
Its Inhibition is 93%.

With `Cc1ccc2[nH]c3c(c2c1)CC(C(=O)NCCC(C)C)NC31CCN(Cc2ccccc2)CC1` (stereo not given) as the compound, how does the Inhibition read?
Its Inhibition is 95%.

Which Inhibition does the source give for `SC(=Nc1ccc(Cl)c(Cl)c1)NN=Cc1ccccn1` here?
The Inhibition was 98%.

With `Cc1ccccc1CCNC(=O)c1ccc(N2CCN(c3ccncc3)CC2)nc1.O=C(O)C(F)(F)F` as the compound, how does the Inhibition read?
The Inhibition was 95%.

`c1ccc(Oc2ccc(Nc3ccnc4cc(-c5cccc(CN6CCOCC6)c5)ccc34)cc2)cc1` was tested. Which Inhibition did it give?
The Inhibition was 100%.

For `O=C(N[C@H]1CCN(Cc2ccc(OCCCN3CCCCC3)cc2)C1)c1cc(Cl)cc(Cl)c1`, which Inhibition is on record?
Its Inhibition is 99%.

With `NC(=O)c1cccc(C(=O)Nc2cccc(-c3ccc(-c4nc5ccccc5[nH]4)s3)c2)c1` as the compound, how does the Inhibition read?
The Inhibition was 95%.

Which Inhibition does the source give for `Cc1cc(C2CCN(CCCCNC(=O)c3ccc(-c4ccc(C(F)(F)F)cc4)cc3)CC2)c(C)cc1OCC#N` here?
Its Inhibition is 100%.

How did the Inhibition turn out when `COc1cc2c(c(OC)c1[N+](=O)[O-])C=CC1(O2)N(C)c2ccc([N+](=O)[O-])cc2C1(C)C` (stereo not given) was run?
Its Inhibition is 92%.

Which Inhibition does the source give for `CC1CN(c2nc(NCCc3ccc(O)cc3)nc(NCc3ccccc3-c3ccc(C(F)(F)F)cc3)n2)CC(C)N1` (stereo not given) here?
The Inhibition was 100%.

Which Inhibition does the source give for `O=C(Nc1cccc(C(F)(F)F)c1)c1cccc(S(=O)(=O)NC2CCN(CC3CCCCC3)C2)c1.O=C(O)C(F)(F)F` (stereo not given) here?
The Inhibition was 100%.

`COc1cc(-c2ccc3c(-c4ccc(C(=O)N5CCN(C)CC5)cc4)n[nH]c3n2)cc(OC)c1OC` was tested. Which Inhibition did it give?
The Inhibition was 91%.

How did the Inhibition turn out when `CC(C)Cc1ccc(N2CCN(CCCCNC(=O)c3ccc(NC(=O)c4ccc(Cl)c(Cl)c4)cc3)CC2)cc1` was run?
Its Inhibition is 94%.

With `CC(C)Cn1c(Sc2ccc(C#N)c([N+](=O)[O-])c2)nnc1-c1ccccc1Cl` as the compound, how does the Inhibition read?
The Inhibition was 93%.

With `Cn1cncc1CCN(Cc1ccc(-c2ccc(C(F)(F)F)cc2)cc1)C(=O)Cn1c(SCc2cccc(F)c2F)cc(=O)c2ccccc21` as the compound, how does the Inhibition read?
Its Inhibition is 99%.

How did the Inhibition turn out when `Cc1cccc2nc(-c3ccc(-c4cccc(CN5CCC(C(N)=O)CC5)c4)cc3)[nH]c12.O=C(O)C(F)(F)F` was run?
Its Inhibition is 87%.

With `CCOC(=O)c1ccc(N2CCN(c3cc(C)ccc3C)CC2)c(NC(=O)Nc2ccc(Cl)c(Cl)c2)c1` as the compound, how does the Inhibition read?
The Inhibition was 100%.

`Cl.O=C(Nc1cccc(C2=NCCCN2)c1)Nc1cccc(C2=NCCCN2)c1` was tested. Which Inhibition did it give?
Its Inhibition is 81%.

With `Cc1ccc2c(=NN=Cc3ccc(Cl)cc3)cc(C)[nH]c2c1` as the compound, how does the Inhibition read?
The Inhibition was 100%.

Which Inhibition does the source give for `COc1cc2nc(N3CCN(c4nc(N)c5cc(OC)c(OC)cc5n4)CC3)nc(N)c2cc1OC` here?
The Inhibition was 100%.

For `COc1ccc2nccc([C@@H](O)CN3CCC(NCc4cc5c(Cl)cccc5[nH]4)CC3)c2c1.O=C(O)C(=O)O`, which Inhibition is on record?
Its Inhibition is 100%.

`COc1cccc2cc(C(=O)N[C@@H](CC(C)C)C(=O)N[C@H](/C=N/NC(=O)Cc3cccnc3)CCc3ccccc3)oc12` was tested. Which Inhibition did it give?
Its Inhibition is 82%.

How did the Inhibition turn out when `CC(Nc1ccnc2cc(Cl)ccc12)c1ccc(S(N)(=O)=O)cc1` (stereo not given) was run?
Its Inhibition is 96%.

Which Inhibition does the source give for `COc1ccc(Nc2nccc(NCCNC(=O)c3cc4ccccc4s3)n2)cc1` here?
The Inhibition was 98%.

Which Inhibition does the source give for `COc1ccc(-c2nc(-c3ccc([N+](=O)[O-])cc3)no2)cc1OC` here?
Its Inhibition is 96%.
